In PubChem BioAssay (NCI) one finds growth data, which are given here for 38 compounds.

This is part of a sample that, as a whole, favours compounds with a hit. Of some 83,000 tested, about 20% had one in any assay.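 Single-concentration screen, 48 h exposure, 96-well plates. Endpoint: percent growth. Below 10 = active.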 Calls of active or inactive are those of the source.

For one assay, the system named is CAKI-1 renal. Briefly: NCI-60 one-dose screen, 48 h (100 = growth as untreated, 0 = no growth, -100 = all killed). The following applies: 10 µM unless noted.
On to `CCn1cc(C(=O)O)c(=O)c2cc(F)c(N3CCN(S(=O)(=O)c4ccc(OC)c(OC)c4)CC3)cc21`, for which the growth was 99% (inactive).
On to `COc1cc2nc(SCc3cc(OC)c(OC)c(OC)c3)n(Cc3ccccc3)c(=O)c2cc1OC`, for which the growth was 25.7% (inactive).
In the case of `O=[N+]([O-])c1cc(S(=O)(=O)OCC2CO2)ccc1Cl` (stereo unspecified), the growth was 104% (inactive).
Same read-out and setting: to `Nc1c(C(=O)Nc2ccccc2)sc2nc3c(cc12)CCC3` belongs 81.5% (inactive); to `COc1ccc([N+](=O)[O-])c(/C=C/C(=O)c2ccccn2)c1`, 71.7% (inactive); to `CC(C(=O)n1cc(-c2ccccc2)c(-c2ccccc2)c1)c1ccccc1` (stereo unspecified), 91.6% (inactive).
Take `CCNCc1ccncc1`: the growth was 94% (inactive).
On the same count and under the same terms, to `NCCSC(c1ccccc1)(c1ccccc1)c1ccccc1` belongs 15.9% (inactive); to `O=C(O)c1ccc(-n2c(=O)c3ccccc3c3ccccc3c2=O)cc1`, 101% (inactive); to `COc1cc(/C=C2\C=C(c3ccc(F)cc3)N(Cc3ccccc3)C2=O)cc(OC)c1OC`, 63.3% (inactive).
Same read-out and setting: to `COc1ccc(/C=C2\C(=O)N(C(=O)c3csc(NC(C)=O)n3)N=C2C)cc1` belongs 99% (inactive); to `COc1cccc(NC(=O)Cn2cc3c(=O)oc4ccccc4c3n2)c1`, 95.6% (inactive).
The same measure, in the same setting: as for `CNC(C)=O`, the figure is 96.2% (inactive); as for `C=C1C(=O)O[C@H]2[C@H](O)[C@@H](C)CCC/C(C)=C/CC[C@@]3(C)O[C@@H]3C[C@@H]12`, 74.8% (inactive).
Take `CC(=O)Nc1ccc(S(=O)(=O)NC(CCC(=O)Nc2ccc(Cl)cc2)C(=O)O)cc1` (stereo unspecified): the growth is 83% (inactive).
The same measure, in the same setting: as for `Cn1c(C(N)=O)cc2c1-c1nc(NC3CCCCC3)ncc1CCC2`, the figure is 83.3% (inactive); as for `Cc1nc2sccn2c1-c1csc(Nc2ccccc2Cl)n1`, 34.6% (inactive).
Still for that read-out and setting: to `Cc1ccc(Cn2c(-c3cccs3)nc3ccccc32)cc1` belongs 86.3% (inactive).
Regarding `COC1=CC(c2ccc[nH]2)=N/C1=C\c1[nH]c(C)c(C(=O)CCCCC(=O)Nc2ccccc2)c1C`, the growth is 3.42% (active).
`COc1ccc(-c2cn[nH]c2-c2cc(OC)c3c(c2)OCCO3)cc1`: the growth is 56.9% (inactive).
The same measure, in the same setting: to `COc1ccc(/C=C/c2nc(N3CCOCC3)c3cc(F)c(F)cc3n2)cc1OC` belongs 28.1% (inactive).
On the same count and under the same terms, as for `O=c1oc2cc(OS(=O)(=O)c3ccc(F)cc3)ccc2c2c1CCCCC2`, the figure is 86.7% (inactive).
For the compound `CCn1cc(C(=O)O)c(=O)c2cc(F)c(N3CCN(S(=O)(=O)c4ccc(Cl)cc4Cl)CC3)cc21`, the growth is 4.75% (active).
The same measure, in the same setting: as for `O=C(CN1CCN(c2cc3c(cc2F)c(=O)c(C(=O)O)cn3C2CC2)CC1)Nc1ccc(C(=O)/C=C/c2ccccc2)cc1`, the figure is 73.1% (inactive); as for `O=C(CC(O)c1ccncc1)c1ccccc1` (stereo unspecified), 86.2% (inactive).
The same measure, in the same setting: to `CCn1cc(C(=O)O)c(=O)c2cc(F)c(N3CCN(S(=O)(=O)c4cccc5ccccc45)CC3)cc21` belongs 0.945% (active); to `CCN(CC)CCCC(C)N=c1cc(Nc2cc(=NC(C)CCCN(CC)CC)c3cc(OC)ccc3o2)oc2ccc(OC)cc12` (stereo unspecified), -39.7% (active); to `NC(=S)NN=C1CCCCC1`, 103% (inactive).

A further assay deals with A498 renal. Described as above. The following applies: 10 µM unless noted.
As for `CCNC(=O)CCCCC(=O)c1c(C)[nH]c(/C=C2\N=C(c3ccc[nH]3)C=C2OC)c1C`, the growth is 95.8% (inactive).
On the same count and under the same terms, to `CC(=O)OCC1OC(OCC2OC(OC(C)=O)C(OC(C)=O)C(OC(C)=O)C2OC(C)=O)C(OC(C)=O)C(OC(C)=O)C1OC(C)=O` (stereo unspecified) belongs 87% (inactive); to `Clc1ccc([I+]c2ccc(Cl)cc2Cl)c(Cl)c1`, 69.9% (inactive); to `CCC(=O)Oc1cc(/C=C/C(=O)O[C@H]2C[C@H]3CN4CCc5c([nH]c6cc(OC)ccc56)[C@@H]4C[C@@H]3[C@@H](C(=O)OC)[C@@H]2OC)ccc1OC`, 5.24% (active).
Same read-out and setting: as for `COC1=CC(c2ccc[nH]2)=N/C1=C\c1[nH]c(C)c(C(=O)CCCCC(=O)NCc2ccccc2)c1C`, the figure is 89.1% (inactive).
Take `COc1ccc(-c2nnc(COc3ccc(NS(=O)(=O)c4ccc(OC)cc4)cc3F)o2)cc1`: the growth was 59.2% (inactive).
The same measure, in the same setting: as for `CN1CCN(c2ccc3cc(-c4nc5ccccc5[nH]4)c(=O)oc3c2)CC1`, the figure is 86.3% (inactive); as for `CCC1=C[C@@H]2CN(C1)Cc1c([nH]c3ccccc13)[C@@](C(=O)OC)(c1cc3c(cc1OC)N(C=O)[C@H]1[C@@](O)(C(=O)OC)[C@H](OC(C)=O)[C@]4(CC)[C@@H]5C[C@@H]5CN5CC[C@]31[C@@H]54)C2`, -8.16% (active).
The same measure, in the same setting: as for `O=S(=O)(c1ccccc1)n1ccc(-c2ccc3c(c2)CCO3)n1`, the figure is 71.2% (inactive); as for `COC1=CC(c2ccc[nH]2)=N/C1=C\c1[nH]c(C)c(CCCn2cc(CCCCCCCCC[C@@H]3Cc4cc(O)ccc4C4CC[C@]5(C)[C@@H](O)CC[C@H]5C43)nn2)c1C` (stereo partly specified), 62.1% (inactive); as for `CCn1cc(C(=O)O)c(=O)c2cc(F)c(N3CCN(S(=O)(=O)c4ccc(OC)c(OC)c4)CC3)cc21`, 90.4% (inactive).
On the same count and under the same terms, as for `COc1cc2nc(SCc3cc(OC)c(OC)c(OC)c3)n(Cc3ccccc3)c(=O)c2cc1OC`, the figure is -5.24% (active); as for `O=[N+]([O-])c1cc(S(=O)(=O)OCC2CO2)ccc1Cl` (stereo unspecified), 121% (inactive); as for `Nc1c(C(=O)Nc2ccccc2)sc2nc3c(cc12)CCC3`, 80.7% (inactive).
For `COc1ccc([N+](=O)[O-])c(/C=C/C(=O)c2ccccn2)c1`, the growth is 83.3% (inactive).
Still for that read-out and setting: as for `CC(C(=O)n1cc(-c2ccccc2)c(-c2ccccc2)c1)c1ccccc1` (stereo unspecified), the figure is 99.8% (inactive); as for `CCNCc1ccncc1`, 97.8% (inactive); as for `NCCSC(c1ccccc1)(c1ccccc1)c1ccccc1`, 24.1% (inactive).
The same measure, in the same setting: to `O=C(O)c1ccc(-n2c(=O)c3ccccc3c3ccccc3c2=O)cc1` belongs 118% (inactive); to `COc1cc(/C=C2\C=C(c3ccc(F)cc3)N(Cc3ccccc3)C2=O)cc(OC)c1OC`, 57.4% (inactive); to `COc1ccc(/C=C2\C(=O)N(C(=O)c3csc(NC(C)=O)n3)N=C2C)cc1`, 121% (inactive).
Take `COc1cccc(NC(=O)Cn2cc3c(=O)oc4ccccc4c3n2)c1`: the growth was 87.2% (inactive).
Still for that read-out and setting: as for `CNC(C)=O`, the figure is 104% (inactive); as for `C=C1C(=O)O[C@H]2[C@H](O)[C@@H](C)CCC/C(C)=C/CC[C@@]3(C)O[C@@H]3C[C@@H]12`, 91.8% (inactive).
Still for that read-out and setting: to `CC(=O)Nc1ccc(S(=O)(=O)NC(CCC(=O)Nc2ccc(Cl)cc2)C(=O)O)cc1` (stereo unspecified) belongs 58.3% (inactive); to `Cn1c(C(N)=O)cc2c1-c1nc(NC3CCCCC3)ncc1CCC2`, 46% (inactive); to `Cc1nc2sccn2c1-c1csc(Nc2ccccc2Cl)n1`, 31.5% (inactive).
The same measure, in the same setting: as for `Cc1ccc(Cn2c(-c3cccs3)nc3ccccc32)cc1`, the figure is 80.2% (inactive); as for `COC1=CC(c2ccc[nH]2)=N/C1=C\c1[nH]c(C)c(C(=O)CCCCC(=O)Nc2ccccc2)c1C`, 116% (inactive); as for `COc1ccc(-c2cn[nH]c2-c2cc(OC)c3c(c2)OCCO3)cc1`, -13.4% (active).
Take `COc1ccc(/C=C/c2nc(N3CCOCC3)c3cc(F)c(F)cc3n2)cc1OC`: the growth is 45.5% (inactive).
On the same count and under the same terms, as for `O=c1oc2cc(OS(=O)(=O)c3ccc(F)cc3)ccc2c2c1CCCCC2`, the figure is 83.4% (inactive); as for `CCn1cc(C(=O)O)c(=O)c2cc(F)c(N3CCN(S(=O)(=O)c4ccc(Cl)cc4Cl)CC3)cc21`, -0.0481% (active); as for `O=C(CN1CCN(c2cc3c(cc2F)c(=O)c(C(=O)O)cn3C2CC2)CC1)Nc1ccc(C(=O)/C=C/c2ccccc2)cc1`, 57.7% (inactive).
For `O=C(CC(O)c1ccncc1)c1ccccc1` (stereo unspecified), the growth is 62.4% (inactive).
Still for that read-out and setting: as for `CCn1cc(C(=O)O)c(=O)c2cc(F)c(N3CCN(S(=O)(=O)c4cccc5ccccc45)CC3)cc21`, the figure is -0.385% (active); as for `CCN(CC)CCCC(C)N=c1cc(Nc2cc(=NC(C)CCCN(CC)CC)c3cc(OC)ccc3o2)oc2ccc(OC)cc12` (stereo unspecified), -8.63% (active).
Still for that read-out and setting: to `NC(=S)NN=C1CCCCC1` belongs 87% (inactive).
